The results in this text go back to PubChem BioAssay (NCI).

Test systems include SR leukemia; RPMI-8226 leukemia; OVCAR-8 ovarian; OVCAR-5 ovarian; OVCAR-4 ovarian; SK-OV-3 ovarian; IGROV1 ovarian; OVCAR-3 ovarian; HS 578T breast; NCI/ADR-RES ovarian; T-47D breast; BT-549 breast; MDA-MB-435 melanoma; SW-620 colon; MCF7 breast; HCT-116 colon; HCC-2998 colon; KM12 colon.
Experiment in all cases: NCI-60 one-dose screen, 48 h (100 = growth as untreated, 0 = no growth, -100 = all killed)
Holding throughout (details): 10 µM unless noted

This is part of a sample that, as a whole, favours compounds with a hit. Of some 83,000 tested, about 20% had one in any assay.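 Each cell line was grown in a 96-well plate and treated with one concentration of compound for 48 hours. Values below 10 were considered active.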 Values without a mark were called inactive. Active and inactive are the calls of the source.

As for `O=S(=O)(NCCNc1cc(-c2cn(-c3ccccc3)nc2-c2cccc(O)c2)ccn1)c1ccc(C(F)(F)F)cc1`, the growth with SR leukemia was -23.1% (active); with RPMI-8226 leukemia, 18.5%; in the experiment with OVCAR-8 ovarian, 48.3%; in the experiment with OVCAR-5 ovarian, 62.7%; with OVCAR-4 ovarian it was 39%; with SK-OV-3 ovarian, 54%. Further, the growth was 43.3% in the experiment with IGROV1 ovarian; 49.2% with OVCAR-3 ovarian; 48.6% with HS 578T breast; 43.4% in the experiment on NCI/ADR-RES ovarian; 18.3% in the experiment on T-47D breast; 65.2% in the experiment on BT-549 breast. For the same compound, the growth is 42.4% in the experiment with MDA-MB-435 melanoma; 64.8% in the experiment on SW-620 colon; 25.9% in the experiment with MCF7 breast; 28.4% in the experiment with HCT-116 colon; 8.21% (active) in the experiment on HCC-2998 colon; 46.5% in the experiment with KM12 colon.
Take `COc1ccc(-n2c(/C=C/c3ccc(O)c(OC)c3)cc(/C=C/c3ccc(O)c(OC)c3)nc2=O)cc1`: the growth is 14.2% with SR leukemia; 21.4% with RPMI-8226 leukemia; 66% in the experiment on OVCAR-8 ovarian; 112% in the experiment with OVCAR-5 ovarian; 62.5% with OVCAR-4 ovarian; 62.3% in the experiment on SK-OV-3 ovarian. The growth in the experiment with IGROV1 ovarian is 63.5%; in the experiment with OVCAR-3 ovarian it was 41.4%; in the experiment on HS 578T breast, 62.5%; in the experiment with NCI/ADR-RES ovarian, 84.3%; in the experiment with T-47D breast, 51.8%; with BT-549 breast, 30.9%. The growth was 29.6% with MDA-MB-435 melanoma; 29.8% in the experiment on SW-620 colon; 19.7% with MCF7 breast; 21.1% in the experiment on HCT-116 colon; 94.9% with HCC-2998 colon; 42% in the experiment on KM12 colon.
For `CCOc1ccc(NC(=O)c2ccoc2COc2ccccc2)cc1`, the growth is 113% with SR leukemia; 91.8% in the experiment with RPMI-8226 leukemia; 104% in the experiment with OVCAR-8 ovarian; 103% with OVCAR-5 ovarian; 101% with OVCAR-4 ovarian; 106% with SK-OV-3 ovarian. The growth is 93.5% in the experiment with IGROV1 ovarian; 109% in the experiment with OVCAR-3 ovarian; 105% in the experiment on HS 578T breast; 102% with NCI/ADR-RES ovarian; 108% with T-47D breast; 109% in the experiment with BT-549 breast. Further, the growth in the experiment with MDA-MB-435 melanoma was 103%; in the experiment on SW-620 colon, 104%; in the experiment with MCF7 breast, 95.9%; in the experiment with HCT-116 colon it was 93.6%; in the experiment on HCC-2998 colon it was 109%; with KM12 colon it was 98.8%.
In the case of `Cc1cc2nc3c4cc([N+](=O)[O-])cc([N+](=O)[O-])c4n(CCN(C)C)c3nc2cc1C`, the growth was 5.05% (active) in the experiment on SR leukemia; 67.5% in the experiment on RPMI-8226 leukemia; 61.4% in the experiment with OVCAR-8 ovarian; 87.8% with OVCAR-5 ovarian; 90.8% with OVCAR-4 ovarian; 90.2% in the experiment with SK-OV-3 ovarian. For the same compound, the growth with IGROV1 ovarian is 60.2%; in the experiment with OVCAR-3 ovarian it was 92.6%; in the experiment on HS 578T breast it was 90.2%; with NCI/ADR-RES ovarian it was 57.8%; in the experiment with T-47D breast, 73.6%; in the experiment with BT-549 breast, 90.7%. Besides, the growth in the experiment with MDA-MB-435 melanoma is 92.1%; in the experiment on SW-620 colon, 45.6%; with MCF7 breast, 63.2%; with HCT-116 colon, 45.3%; with HCC-2998 colon, 88.2%; in the experiment on KM12 colon, 77.1%.
On to `C=C1C(=O)O[C@H]2[C@H]1CC/C(COC(=O)NCCc1c[nH]c3ccccc13)=C\CC[C@@]1(C)O[C@@H]21`, for which the growth with SR leukemia was 0.79% (active); in the experiment with RPMI-8226 leukemia, -25.7% (active); in the experiment with OVCAR-8 ovarian, 36.4%; in the experiment on OVCAR-5 ovarian, 56.6%; with OVCAR-4 ovarian, 38.4%; in the experiment with SK-OV-3 ovarian, 89.1%. For the same compound, the growth in the experiment with IGROV1 ovarian is -16.6% (active); in the experiment on OVCAR-3 ovarian, -65.6% (active); in the experiment with HS 578T breast, 81%; with NCI/ADR-RES ovarian it was 65.9%; in the experiment on T-47D breast it was -36.9% (active); with BT-549 breast, -12.9% (active). For the same compound, the growth is 42% in the experiment on MDA-MB-435 melanoma; -33.2% (active) with SW-620 colon; 6.64% (active) with MCF7 breast; -89.1% (active) in the experiment with HCT-116 colon; 94.7% in the experiment with HCC-2998 colon; 89.6% in the experiment on KM12 colon.
On to `CC1(C)C(=O)/C(=C\c2ccccn2)C[C@]2(C)[C@H]3CC[C@@H]4[C@@H](C(=O)/C=C/c5ccccn5)CC[C@@]4(C)[C@]3(C)CC[C@@H]12`, for which the growth is 3.7% (active) in the experiment with SR leukemia; -5.71% (active) in the experiment on RPMI-8226 leukemia; 15.5% in the experiment with OVCAR-8 ovarian; -21.7% (active) in the experiment on OVCAR-5 ovarian; -1.54% (active) in the experiment with OVCAR-4 ovarian; 35.1% in the experiment on SK-OV-3 ovarian. Further, the growth was -52% (active) with IGROV1 ovarian; -69% (active) in the experiment on OVCAR-3 ovarian; 15.1% in the experiment with HS 578T breast; 0.68% (active) in the experiment with NCI/ADR-RES ovarian; 3.15% (active) in the experiment on T-47D breast; -13.6% (active) in the experiment on BT-549 breast. Further, the growth with MDA-MB-435 melanoma is 4.49% (active); with SW-620 colon it was 0.595% (active); in the experiment on MCF7 breast it was 12%; in the experiment with HCT-116 colon, -69.6% (active); with HCC-2998 colon, -79.7% (active); in the experiment on KM12 colon it was -76.2% (active).
For the compound `Cc1cc(N(CCCNc2ccnc3cc(Cl)ccc23)Cc2ccco2)nc(Cl)n1`, the growth is 21.7% in the experiment with SR leukemia; 18.6% with RPMI-8226 leukemia; 41.2% in the experiment on OVCAR-8 ovarian; 69.3% in the experiment with OVCAR-5 ovarian; 54.1% in the experiment with OVCAR-4 ovarian; 58.7% in the experiment with SK-OV-3 ovarian. Further, the growth was 51.8% with IGROV1 ovarian; 66.1% in the experiment with OVCAR-3 ovarian; 75.4% with HS 578T breast; 45.7% with NCI/ADR-RES ovarian; 21.8% with T-47D breast; 35.2% in the experiment on BT-549 breast. For the same compound, the growth is 72.2% in the experiment on MDA-MB-435 melanoma; 66.2% in the experiment with SW-620 colon; 42.4% with MCF7 breast; 28.2% in the experiment on HCT-116 colon; 75.2% in the experiment on HCC-2998 colon; 65.7% in the experiment with KM12 colon.
As to `Cc1cc(C=O)c(C)c2c1[nH]c1ccccc12`, the growth with SR leukemia was 85.5%; with RPMI-8226 leukemia it was 93.9%; in the experiment on OVCAR-8 ovarian it was 93%; in the experiment on OVCAR-5 ovarian, 62.4%; in the experiment on OVCAR-4 ovarian, 87.8%; in the experiment on SK-OV-3 ovarian it was 106%. Also, the growth in the experiment on IGROV1 ovarian is 97.6%; in the experiment on OVCAR-3 ovarian, 108%; with HS 578T breast it was 107%; in the experiment on NCI/ADR-RES ovarian it was 94.2%; with T-47D breast it was 101%; with BT-549 breast, 89%. The growth in the experiment with MDA-MB-435 melanoma is 116%; in the experiment with SW-620 colon, 101%; in the experiment with MCF7 breast, 85.4%; in the experiment on HCT-116 colon, 90.5%; with HCC-2998 colon, 106%; in the experiment with KM12 colon it was 108%.
